# Data published in PubChem BioAssay AID463193 (University of Pittsburgh Molecular Library Screening Center, 2010).
# Screen size: about 190,000 compounds; about 1,900 (1%) were called active.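 Rule for the calls: active = percentage of spot-positive cells more than 3 SD above its plate mean, without a fluorescence outlier flag or 80% toxicity; inconclusive = no clear call, values can overlap the other calls; inactive = the rest.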 For the sample, actives were picked, then their nearest neighbours and some compounds at random.
# Experiment: autophagy modulators in MEF cells, primary screen, imaging, high-content, MEF GFP-LC3 (AID 463193);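 for % cells with GFP-LC3 spots: spot-positive cell cutoff set from DMSO-treated cells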;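 for toxicity: cell loss after 18 h compound exposure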
# Details: MEF GFP-LC3 puncta imaging, at 10 µM; % cells with GFP-LC3 spots: stronger effect = higher value; toxicity: measured here: cell loss, nuclei count
SMILES,% cells with GFP-LC3 spots,toxicity [%]
O=C(CSc1nc(-c2ccco2)cc(C(F)(F)F)n1)N1CCc2ccccc2C1,0.274% (inactive),-3.54
COc1ccc2cc(-c3[nH]ncc3CNCCn3nc(C)cc3C)ccc2c1,16.9% (inactive),22
COc1ccc(CN2CCCC(C(=O)c3ccc(Cl)cc3)C2)cc1Cn1cncn1 (configuration not stated),0.149% (inactive),-9.01
O=C(CSc1nc(-c2ccco2)cc(C(F)(F)F)n1)NCc1cccs1,11.9% (active),19.8
Cc1ccccc1CN1C[C@@H]2C[C@@H](c3cn(C)nc3-c3ccccc3)N3CCC[C@@]23C1=O,0.136% (inactive),-5.59
COCCN(Cc1nc(-c2ccc(C(F)(F)F)cc2)no1)C(C)C,9.15% (inactive),9.9
CCCOc1ccc(N/C=C/C(=O)C(C)(C)C)cc1,0.722% (inactive),-6.8
CN=c1scc(-c2cc(OC)ccc2OC)n1/N=C/c1c(C)[nH]c2ccccc12,8.49% (inactive),3.61
CCOC(=O)C1CCCN(C(=O)C2CCN(c3nnc(-n4cccc4)s3)CC2)C1 (configuration not stated),15.3% (active),6.19
CCOc1ccccc1N1CCN(C(=O)COc2ccc3c(C)cc(=O)oc3c2)CC1,3.98% (inactive),7.33
O=C(NNC(=O)c1cc2c(s1)CCCC2)c1ccccc1,9.94% (inactive),-13.8
C=CCNC(=O)CCCC(=O)NCC=C,17.9% (active),1.29
COc1ccc(CC(=O)N2N=C(C)CC2(O)C(F)(F)F)cc1 (configuration not stated),1.78% (inactive),0.121
CSc1ncnc2sc(C)c(C)c12,10.2% (inactive),24.5
Cc1ccc(N2CCN(S(=O)(=O)N(C)C)CC2)cc1Cl,10.8% (inactive),7.23
O=C(Nc1nc2ccc([N+](=O)[O-])cc2s1)c1ccc(S(=O)(=O)N2CCCc3ccccc32)cc1,16.8% (inactive),25.4
CN(C)C(=O)c1nc2ccc(Cl)cn2c1CN1CCN(c2ncccn2)CC1,2.1% (inactive),-12.9
Cc1cnc(C(=O)OCC(=O)NCCCc2ccccc2)cn1,19.9% (inactive),14.4
CC1(C)CCCC2=C1CC1C(=O)N(c3ccccc3)C(=O)C1C2 (configuration not stated),3.25% (inactive),1.28
O=C(N/N=C/c1coc2ccccc2c1=O)c1cc2ccccc2o1,23.9% (inactive),5.54
CCOC(=O)C1=C(C)OC(N)=C(C#N)C1c1cncc(-c2ccc(F)cc2)c1 (configuration not stated),6.18% (inactive),10.5

SMILES,% cells with GFP-LC3 spots,toxicity [%]
NC(=O)c1ccc(CN2CCC(Cc3ccccc3)CC2)cc1,4.13% (inactive),31.8
O=c1[nH]c(=S)[nH]c2[nH]c(=S)[nH]c12,16.3% (inactive),14.2
O=C(CN1C(=O)NC2(CCCC2)C1=O)NCC1CCCO1 (configuration not stated),11.1% (inactive),7.52
CN1CCN(CC(=O)Nc2sc3c(c2C#N)CCC(C(C)(C)C)C3)CC1 (configuration not stated),41.9% (active),29.1
O=C(NCc1ccco1)c1nn2cccnc2c1Cl,2.07% (inactive),-10.5
Cc1cc(C)n(-c2cc(Oc3ccccc3)ncn2)n1,4.54% (inactive),-5.5
COc1cccc(CNC(=O)CCC2CCCN(C(=O)c3cc(C)[nH]n3)C2)c1 (configuration not stated),0.272% (inactive),-19.2
CCOc1ccccc1/C=c1\sc2nc(-c3ccco3)nn2c1=O,23.9% (active),-24.1
CC(=O)/C(=N\Nc1ccc(Cl)cc1Cl)Sc1cccc2cccnc12,80.1% (active),-7.61
COc1ccc(-n2ncc3c(N4CCCc5ccccc54)ncnc32)cc1,7.91% (inactive),7.86
CCCC(=O)n1nc(-c2ccccc2)nc1N,10.8% (inactive),-5.17
COC(=O)C1=C(NC(=O)C(C)(C)C)CCS1,5.79% (inactive),-3.16
O=C(Nc1cccc([N+](=O)[O-])c1)Nc1ccc(Cl)cn1,1.56% (inactive),15.9
Cc1cccc(COc2ccccc2/C=N/Nc2ccc([N+](=O)[O-])cc2)c1,1.93% (inactive),8.3
Cc1nc(Nc2ccc3c(c2)OCCO3)c2nnn(Cc3ccccc3Cl)c2n1,8.6% (inactive),4.03
CCc1nc(Nc2ccc3nccnc3c2)c2oc3ccccc3c2n1,19% (active),-4.67
Cn1c(C(=O)NCCCN2CCN(c3cccc(Cl)c3)CC2)cc2c(=O)n(C)c3ccccc3c21,6.58% (inactive),2.89
COc1ccc(Nc2ncc(F)c(N3CCOCC3)n2)cc1,7.22% (inactive),8.68
Cc1ccc(-n2cc(CN(C)Cc3nccn3C)c(-c3cccc(C)c3)n2)cc1,1% (inactive),-0.155
COc1ccc(-c2cc(C(F)(F)F)nc(SCCC(=O)NCc3ccco3)n2)cc1,14.8% (inactive),0.225
